The structures appear in SMILES notation. About 3,000 (0.83%) of roughly 360,000 compounds were called active. Cut-off read from the data, not from the text of the source: active = inhibition above about 50%; inactive = the rest. This excerpt belongs to a sample that is enriched for actives.

In this experiment the target is DNA (cytosine-5)-methyltransferase 1 (Homo sapiens) (UniProt P26358). The experiment is described as follows: human DNMT1 methyltransferase inhibitors, primary screen, biochemical, molecular beacon, fluorescence, HinP1I cleavage, uHTS (AID 588458). As to conditions: at 10 µM, active compounds read high.
Chain of DNA (cytosine-5)-methyltransferase 1 (Homo sapiens) (P26358 504-1616 limits assumed): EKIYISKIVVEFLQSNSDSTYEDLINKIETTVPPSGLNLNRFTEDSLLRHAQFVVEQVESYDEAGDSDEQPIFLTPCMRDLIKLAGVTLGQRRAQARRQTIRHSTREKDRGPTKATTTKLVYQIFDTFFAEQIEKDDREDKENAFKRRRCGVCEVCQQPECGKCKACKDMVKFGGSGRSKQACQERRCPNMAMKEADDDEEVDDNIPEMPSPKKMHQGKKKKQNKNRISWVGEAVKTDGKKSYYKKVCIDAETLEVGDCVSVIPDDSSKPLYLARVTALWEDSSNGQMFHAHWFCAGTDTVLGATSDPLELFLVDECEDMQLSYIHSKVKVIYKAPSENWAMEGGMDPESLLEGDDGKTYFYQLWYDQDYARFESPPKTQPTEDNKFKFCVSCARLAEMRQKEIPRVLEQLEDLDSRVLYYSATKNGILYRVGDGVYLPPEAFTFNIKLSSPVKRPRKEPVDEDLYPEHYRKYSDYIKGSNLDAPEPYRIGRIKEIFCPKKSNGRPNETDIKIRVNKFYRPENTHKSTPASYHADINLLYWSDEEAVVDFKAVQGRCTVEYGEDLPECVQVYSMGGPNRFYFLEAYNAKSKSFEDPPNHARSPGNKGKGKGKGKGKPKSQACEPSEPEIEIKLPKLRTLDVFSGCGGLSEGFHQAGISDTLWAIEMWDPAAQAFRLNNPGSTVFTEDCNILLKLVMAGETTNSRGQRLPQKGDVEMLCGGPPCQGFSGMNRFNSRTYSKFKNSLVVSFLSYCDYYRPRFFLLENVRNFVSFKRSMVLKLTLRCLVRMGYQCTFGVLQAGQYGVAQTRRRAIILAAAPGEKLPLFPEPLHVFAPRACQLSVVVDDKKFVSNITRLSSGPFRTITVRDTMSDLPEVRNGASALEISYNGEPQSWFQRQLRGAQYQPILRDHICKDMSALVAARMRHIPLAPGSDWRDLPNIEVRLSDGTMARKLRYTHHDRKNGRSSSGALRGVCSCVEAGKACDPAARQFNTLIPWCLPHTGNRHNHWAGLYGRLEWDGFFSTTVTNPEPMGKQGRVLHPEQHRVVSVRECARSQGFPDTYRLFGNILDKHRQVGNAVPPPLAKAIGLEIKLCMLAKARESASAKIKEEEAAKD
In the case of `CC(C)NC(=O)NC(=O)COC(=O)c1ccc(NC(=O)CC#N)cc1`, the inhibition (reported as % activation of signal) is -1.52% (inactive).
Consider `CCN(C(=O)CSc1nc2ccccc2n1CC)C1CCS(=O)(=O)C1` (stereo unspecified), for which the inhibition (reported as % activation of signal) was 0.17% (inactive).
Consider `CC1CCCCC1NC(=O)c1cc(=O)[nH]c2ccccc12` (stereo unspecified), for which the inhibition (reported as % activation of signal) was 3.02% (inactive).
The value for `CC(Oc1ccccc1)C(=O)Nc1oc(-c2ccco2)c(-c2ccco2)c1C#N` (stereo unspecified) was 63.1% (active).
`CC(=O)N/C(=N/c1nc(C)cc(C)n1)Nc1ccc(F)cc1F`: the inhibition (reported as % activation of signal) was 0.05% (inactive).
Turning to `CCCOc1ccc2c3c(c(=O)oc2c1OCCC)CCC3`, the inhibition (reported as % activation of signal) is 5.15% (inactive).
In the case of `N#Cc1ccccc1NC(=O)c1ccc2c(c1)OCO2`, the inhibition (reported as % activation of signal) is 2.15% (inactive).
In the case of `O=C(NC(Cc1ccccc1)C(=O)O)/C(=C\c1ccccc1)NC(=O)c1ccco1` (stereo unspecified), the inhibition (reported as % activation of signal) was -3.34% (inactive).
With `COc1ccc(C(=O)OCC(=O)Nc2cccc(C(C)=O)c2)cc1OC`, the inhibition (reported as % activation of signal) is 70.9% (active).
As to `COC(=O)c1ccc(C(NC(=O)OCc2ccccc2)/C(F)=C/[C@@H](C)C(=O)O)cc1` (stereo partly specified), the inhibition (reported as % activation of signal) is 2.04% (inactive).
Consider `CCCCC(=O)N(c1ccc(OC)cc1)C1C=CS(=O)(=O)C1` (stereo unspecified), for which the inhibition (reported as % activation of signal) was -1.75% (inactive).
As for `CSc1ccc(CNC(=O)C2(C)CCCN2C)cc1` (stereo unspecified), the inhibition (reported as % activation of signal) was 9.6% (inactive).
As for `CCC(C)OC(=O)C(C)Oc1ccc(-c2ccccc2)cc1` (stereo unspecified), the inhibition (reported as % activation of signal) was -3.17% (inactive).
Next, `CCc1c(C)c2c(C)[nH]nc2oc1=O`: -3.15% (inactive); `COc1cccc(C=CC(=O)C=CC=Cc2ccccc2)c1`: 13.2% (inactive); `Oc1ccc2ccc3cccc[n+]3c2c1`: 59% (active).
Take `Cc1ccccc1NC(=O)Cn1c(=O)n(CC2CCCO2)c(=O)c2ccccc21` (stereo unspecified): the inhibition (reported as % activation of signal) was 1.1% (inactive).
Take `Cc1ccc(O)c(/C=N/NC(=O)COc2ccc3c(C)cc(=O)oc3c2)c1`: the inhibition (reported as % activation of signal) is 59.9% (active).
In the case of `O=C(OCCO)c1cc(Cl)c(C(=O)OCCO)cc1Cl`, the inhibition (reported as % activation of signal) was -0.85% (inactive).
As for `Cc1ccccc1-n1cc(CNC(=O)CC2C(=O)NCCN2C/C=C/c2ccccc2)cn1` (stereo unspecified), the inhibition (reported as % activation of signal) is 68.2% (active).
For `COc1ccccc1C(CNC(=O)c1cccc(NS(=O)(=O)c2ccc(Br)cc2)c1)N(C)C` (stereo unspecified), the inhibition (reported as % activation of signal) was 2.12% (inactive).
Consider `Cc1nnc(N(Cc2ccco2)C(=O)c2ccno2)s1`, for which the inhibition (reported as % activation of signal) was -1.27% (inactive).
For the compound `CC1=C(C(=O)N2CCOCC2)CC(CC(=O)NCCCN(C)C)C(=O)N1Cc1ccc(C(C)(C)C)cc1` (stereo unspecified), the inhibition (reported as % activation of signal) is 2.88% (inactive).
`COc1cccc(C(=O)Nc2ccc(N3CCCC3)cc2)c1`: the inhibition (reported as % activation of signal) was 91.3% (active).
In the case of `COc1cc(NC(=S)NNC(=O)CC(C)C)c(OC)cc1Cl`, the inhibition (reported as % activation of signal) is -0.35% (inactive).
On to `CN(CCOc1ccccc1)C(=O)c1cc(COc2c(F)cccc2F)on1`, for which the inhibition (reported as % activation of signal) was 1.59% (inactive).
For `CCN1CCN(c2ccc(S(=O)(=O)N3CCCCC3)cc2NC(=O)c2cccc(NC(C)=O)c2)CC1`, the inhibition (reported as % activation of signal) is -6.35% (inactive).
Next, `Cc1ccc(S(=O)(=O)N2CCN=C2SCc2c(F)cccc2Cl)cc1`: -1.13% (inactive).
Regarding `O=C(NNS(=O)(=O)c1ccccc1C(F)(F)F)c1cc2ncc(C(F)(F)F)cc2s1`, the inhibition (reported as % activation of signal) is 5.47% (inactive).
On to `O=C(NCc1ccco1)C1CCCN(S(=O)(=O)c2cnc[nH]2)C1` (stereo unspecified), for which the inhibition (reported as % activation of signal) is -1.66% (inactive).
As to `Nc1nc(Br)c2ccccc2c1-c1ccc(F)cc1`, the inhibition (reported as % activation of signal) is -9.34% (inactive).
The value for `O=C(Cn1nnc(-c2ccccc2)n1)N/N=C/c1ccc(-c2ccc(Cl)cc2)o1` was 59.9% (active); that for `Cc1ccc(NC(=O)Cn2c(=O)n(CCC(=O)NC3CCN(Cc4ccccc4)CC3)c(=O)c3ccccc32)cc1` was 1.32% (inactive); that for `CCOC(=O)C1(Cc2ccc(Cl)cc2)CCN(C(=O)C2=NNC(=O)CC2)CC1` was -1.13% (inactive).
Next, `C=CCOC(=O)C1=C(C)NC(C)=C(C(=O)OCC=C)C1c1cccs1`: 13.3% (inactive).
In the case of `Cc1ccc(-n2c(=O)cc(N3CCN(Cc4ccccc4)CC3)[nH]c2=O)cc1`, the inhibition (reported as % activation of signal) is -5.41% (inactive).
As for `Nc1ccc2nc3c(=O)[nH]c(=S)[nH]c3nc2c1`, the inhibition (reported as % activation of signal) was 129% (active).
On to `COc1ccccc1-n1nnnc1S(=O)(=O)Cc1ccc(Cl)cc1`, for which the inhibition (reported as % activation of signal) is 22% (inactive).
Regarding `Cc1cc(C)c(C(=O)CSc2nc(C)cc(=O)[nH]2)c(C)c1`, the inhibition (reported as % activation of signal) is -2.03% (inactive).
The value for `CN(C(=O)COC(=O)Cc1ccccc1[N+](=O)[O-])C1CCS(=O)(=O)C1` (stereo unspecified) was 2.42% (inactive).
Next, `CCCNC(=O)C(=O)Nc1cc2c3c(c1)CCC(=O)N3CCC2`: -0.17% (inactive); `Cc1cccc(C(=O)N2CCC(c3nc4ccccc4s3)CC2)c1`: -3.99% (inactive).
The value for `O=C(Cc1ccc([N+](=O)[O-])cc1)NCCS(=O)(=O)N1CCN(c2ccccc2)CC1` was -1.35% (inactive).
In the case of `CN(Cc1ccccc1)C(=O)COC(=O)c1ccccc1Nc1ccccc1`, the inhibition (reported as % activation of signal) was -16.6% (inactive).
The value for `COC(=O)CC(=O)N1CCN(c2ccc(Cl)c(Cl)c2)CC1` was -1.96% (inactive).
Take `CCc1ccc(OC2(C)CCN(CCOc3ccc(C)cc3)C2)cc1` (stereo unspecified): the inhibition (reported as % activation of signal) is 1.94% (inactive).

(Values after PubChem BioAssay AID588458 (Sanford-Burnham Center for Chemical Genomics, 2011).)
